Reference: PubChem BioAssay (NCI)
Values joined by “and” are separate entries in the source; they are usually repeats but may differ in a detail not shown here. Equal values may be shown once. The panel holds about 79,000 compounds, 15% with a hit somewhere; the sample as a whole holds those more often. Unmarked numbers belong to inactive results. Active and inactive are the calls of the source. No stated cut-off is given here; in the data, active means growth inhibition above about 70%; inactive means the rest.

Test: NCI Yeast Anticancer Drug Screen. Data for the rad50 strain (AID 155);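 further: 0% = growth of vehicle-only cultures of the same strain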
Details: S. cerevisiae rad50 strain growth inhibition, active compounds read high; at 50.0 µM unless noted
In short: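 Yeast carrying a defined DNA repair defect were exposed to test compounds, and growth was compared with vehicle-treated controls to give percent inhibition.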

Structure (SMILES)	growth inhibition
NCCCc1nonc1C(=O)O	-15.2%
COC1=NS(=O)(=O)C2CCCCCCC2O1 (stereo not drawn)	11.1%
CC1CN=C(N(C(=O)Nc2ccccc2)C2CCCCC2)S1 (stereo not drawn)	-43.1%
COc1ccc(-n2c(N)c(C#N)[nH]c2=O)cc1	-8.7%
NC(C=O)C(O)C(O)C(O)CO (stereo not drawn)	-1.75%
Cc1cc(OC(=O)c2c(-c3c(Cl)cccc3Cl)noc2C)n(-c2ccc(NC(=O)c3c(-c4c(Cl)cccc4Cl)noc3C)cc2)n1	36.8%
CC(=O)Oc1ccc(N2CC=C(c3ccccc3)CC2)cc1	-6.7%
OC(c1ccc(OCc2ccccc2)cc1)c1ccccn1 (stereo not drawn)	-1.15%
Cc1ccc(=O)[nH]n1	-3.25% and -31.6%
CC12CC(O)C3C(CCC4CC(O)CCC43C)C1CCC2C(=O)CO (stereo not drawn)	13.6%
O=C(Nc1ccccc1)c1cc(S(=O)(=O)Nc2n[nH]c(=O)[nH]2)c(SSc2cc(Cl)c(C(=O)Nc3ccccc3)cc2S(=O)(=O)Nc2n[nH]c(=O)[nH]2)cc1Cl	18.8%
C/C(N=NC(=S)N1CC2CCC(CC2)C1)=C1\C=CC=CN1O	80.3% (active)
S=C(S)Nc1cccc2ccccc12	-14.4% and 11.2%
CCCOC(=O)C1C(=O)CC(c2ccccc2)C1c1ccccc1 (stereo not drawn)	1.95%
O=C(Cc1ccc([N+](=O)[O-])cc1)Nc1cccc(O)c1	-4.85%
C/C(=C\c1ccc(N(C)C)cc1)c1ccncc1	63.3%
Nc1nc2cc(F)ccc2o1	1.05%
O=c1c2ccccc2c(=O)n2n1-c1cccc(c1)CSSCc1cccc-2c1	-16.9%
ON=C1CCC(c2ccccc2)CC1 (stereo not drawn)	-21.3%
O=C1c2ccccc2S(=O)(=O)c2c1cccc2[N+](=O)[O-]	14.1%

Structure (SMILES)	growth inhibition
CN(C)c1ccccc1C(=O)N/N=C\c1ccc(-c2ccccc2)cc1	7.05%
CCN(CC)c1ccc(/C=N/Nc2cc(C)nc3ccc(C4CCCCC4)cc23)cc1	25.8%
c1ccc(-c2cnoc2-c2ccccc2)cc1	14%
COc1ccc(N2C(N)=C(C#N)C(C#N)(C#N)C2c2cccc([N+](=O)[O-])c2)cc1 (stereo not drawn)	8.8%
CCSc1[nH]c(Nc2nc(-c3ccccc3)n(-c3ccccc3)n2)c(C(N)=O)c1C(N)=O	-16.9%
C[N+]1(C2C=CCC(c3ccccc3)C2[N+](=O)[O-])CCCC1 (stereo not drawn)	27.2%
C=C(C)C(C)/C(C)=N/NC(N)=O (stereo not drawn) (tested in a mixture with another compound)	6.85%
Cc1nc2ccncc2[nH]1	-7.7%
CCOC(=O)/C(Cc1ccc2ccccc2n1)=N/O	-6.35%
c1ccc(C2Cc3ccccc3C2c2ccccc2)cc1 (stereo not drawn)	9.85%
O=C1NC(=O)C(Cc2ccccc2)(c2cccnc2)N1 (stereo not drawn)	-28.6%
C=C1C(=O)O[C@@H]2C[C@@H](C)[C@@H]3C=CC(=O)[C@@]3(C)[C@@H](OC(=O)CCCC(=O)O[C@H]3[C@@H]4C(=C)C(=O)O[C@@H]4C[C@@H](C)[C@@H]4C=CC(=O)[C@]43C)[C@H]12	50.1%
ClC1CCC[N-]C1.ClC1CCC[N-]C1.[Cl][Pt+2][Cl] (stereo not drawn)	-7.1%
CCOC(=O)Cc1ccc2ccccc2c1	7.3%
CSc1ccc(Cl)cc1	6%
Cc1cc(Cl)ccc1N=C1NC(=O)C(CC(=O)Nc2ccc([N+](=O)[O-])cc2[N+](=O)[O-])S1 (stereo not drawn)	25.1%
OC1(C#CC#CC2(O)CCCCC2)CCCCC1	12.9%
CCCCS(=O)/C=C\S(=O)CCCC (stereo not drawn)	-7%
CC1=NN(C(=O)Nc2ccc(Cl)cc2)C(=O)C2CCC(=O)N12 (stereo not drawn)	2.6%
CC(=O)Nc1cc([N+](=O)[O-])cc([N+](=O)[O-])c1O	-7.5%

Test: NCI Yeast Anticancer Drug Screen. Data for the sgs1 mgt1 strain (AID 161);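 further: 0% = growth of cultures given vehicle only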
Details: S. cerevisiae sgs1 mgt1 strain, active compounds read high; at 50.0 µM unless noted
In short: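 Genetically altered yeast, compound exposure, growth inhibition relative to vehicle.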

Structure (SMILES)	growth inhibition
NCCCc1nonc1C(=O)O	-3.85%
COC1=NS(=O)(=O)C2CCCCCCC2O1 (stereo not drawn)	1.15%
CC1CN=C(N(C(=O)Nc2ccccc2)C2CCCCC2)S1 (stereo not drawn)	-60.1%
COc1ccc(-n2c(N)c(C#N)[nH]c2=O)cc1	-14%
NC(C=O)C(O)C(O)C(O)CO (stereo not drawn)	4.95%
Cc1cc(OC(=O)c2c(-c3c(Cl)cccc3Cl)noc2C)n(-c2ccc(NC(=O)c3c(-c4c(Cl)cccc4Cl)noc3C)cc2)n1	19.7%
CC(=O)Oc1ccc(N2CC=C(c3ccccc3)CC2)cc1	-9.75%
OC(c1ccc(OCc2ccccc2)cc1)c1ccccn1 (stereo not drawn)	-4.45%
Cc1ccc(=O)[nH]n1	-9.8% and -17.8%
CC12CC(O)C3C(CCC4CC(O)CCC43C)C1CCC2C(=O)CO (stereo not drawn)	7.3%
O=C(Nc1ccccc1)c1cc(S(=O)(=O)Nc2n[nH]c(=O)[nH]2)c(SSc2cc(Cl)c(C(=O)Nc3ccccc3)cc2S(=O)(=O)Nc2n[nH]c(=O)[nH]2)cc1Cl	-8.5%
C/C(N=NC(=S)N1CC2CCC(CC2)C1)=C1\C=CC=CN1O	82.2% (active)
CCCOC(=O)C1C(=O)CC(c2ccccc2)C1c1ccccc1 (stereo not drawn)	1.3%
O=C(Cc1ccc([N+](=O)[O-])cc1)Nc1cccc(O)c1	-4.9%
C/C(=C\c1ccc(N(C)C)cc1)c1ccncc1	68.5%
Nc1nc2cc(F)ccc2o1	-9.7%
O=c1c2ccccc2c(=O)n2n1-c1cccc(c1)CSSCc1cccc-2c1	-10.6%
ON=C1CCC(c2ccccc2)CC1 (stereo not drawn)	13.8%
O=C1c2ccccc2S(=O)(=O)c2c1cccc2[N+](=O)[O-]	3.6%

Structure (SMILES)	growth inhibition
CN(C)c1ccccc1C(=O)N/N=C\c1ccc(-c2ccccc2)cc1	0.6%
CCN(CC)c1ccc(/C=N/Nc2cc(C)nc3ccc(C4CCCCC4)cc23)cc1	21.1%
c1ccc(-c2cnoc2-c2ccccc2)cc1	7.15%
COc1ccc(N2C(N)=C(C#N)C(C#N)(C#N)C2c2cccc([N+](=O)[O-])c2)cc1 (stereo not drawn)	-2.05%
CCSc1[nH]c(Nc2nc(-c3ccccc3)n(-c3ccccc3)n2)c(C(N)=O)c1C(N)=O	7.8%
C[N+]1(C2C=CCC(c3ccccc3)C2[N+](=O)[O-])CCCC1 (stereo not drawn)	35.5%
C=C(C)C(C)/C(C)=N/NC(N)=O (stereo not drawn) (tested in a mixture with another compound)	-5.75%
Cc1nc2ccncc2[nH]1	-17.4%
CCOC(=O)/C(Cc1ccc2ccccc2n1)=N/O	0.9%
c1ccc(C2Cc3ccccc3C2c2ccccc2)cc1 (stereo not drawn)	22.8%
O=C1NC(=O)C(Cc2ccccc2)(c2cccnc2)N1 (stereo not drawn)	-5.65%
C=C1C(=O)O[C@@H]2C[C@@H](C)[C@@H]3C=CC(=O)[C@@]3(C)[C@@H](OC(=O)CCCC(=O)O[C@H]3[C@@H]4C(=C)C(=O)O[C@@H]4C[C@@H](C)[C@@H]4C=CC(=O)[C@]43C)[C@H]12	57.6%
ClC1CCC[N-]C1.ClC1CCC[N-]C1.[Cl][Pt+2][Cl] (stereo not drawn)	-9.7%
CCOC(=O)Cc1ccc2ccccc2c1	-1.95%
CSc1ccc(Cl)cc1	1.7%
Cc1cc(Cl)ccc1N=C1NC(=O)C(CC(=O)Nc2ccc([N+](=O)[O-])cc2[N+](=O)[O-])S1 (stereo not drawn)	12.1%
OC1(C#CC#CC2(O)CCCCC2)CCCCC1	0.2%
CCCCS(=O)/C=C\S(=O)CCCC (stereo not drawn)	4.75%
CC(=O)Nc1cc([N+](=O)[O-])cc([N+](=O)[O-])c1O	-1.6%
